Source: PubChem BioAssay AID1508600 (Functional Genomics Laboratory (NCATS/FGL), 2020)
About 3,700 (7%) of roughly 53,000 sequences were called active. This excerpt belongs to a sample that is enriched for actives. Values without a mark were called inactive.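 How the source made its calls: active means gene knockdowns whose robust z-score for IL-1 alpha signal is at least 2 or at most -2, so actives lie on both sides; inactive means the rest.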

Experiment: Components of the Cytosolic LPS Sensing Pathway: Gene Identification via Genome-wide siRNA Screen;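 further: robust z of the log signal after scaling to non-targeting control siRNA wells of the plate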
Settings: RAW264.7 macrophages, IL-1a HTRF, actives lie on both sides, screened at 100 nM (by protocol), cells primed 5 h with Pam3CSK4 first
Outline: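 Supernatant IL-1a by HTRF from RAW264.7 cells primed with Pam3CSK4 (5 hours) and transfected with LipidA (24 hour) after 48h siRNA knockdown at 100 nM; cell viability checked with CellTiter-Glo.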
With GGCACACUUGAGAAGACACTT against Cul5 the z-score was -0.601.
For GGAUCAACAGAGGUUGGCATT against Aldh1a7, the z-score was -2.03 (active).
GGGAACCGCUUAUAUGUCCTT against Tbx21 showed a z-score of -0.195.
GCGACUUCGCUAUAUCAAGTT against Samhd1 gave a z-score of 1.65.
Sequence GCUGUUUGAAGCUGAUACCTT against Fads3 has a z-score of -0.0526.
For GGAUAAAAUUGCUUUACUGTT against Srek1ip1, the z-score was 2.63 (active).
For GGGAACCAGUACAAUUACATT against Glt8d1, the z-score was -0.755.
Work on CCUAUGUCCACCACAAAUGTT against Ifi209 yielded a z-score of -0.14.
Work on GGACCAAGUAUCAUGAUGUTT against Zfp369 yielded a z-score of 0.222.
In the case of “GGAGAAGUCAUGAAACAAATT against Prkn”, the z-score is reported as 0.349.
For GCUAGUAUUCUAAGAUCUUTT against Mpp6, the z-score was 2.25 (active).
In the case of GCGGUAUGAGAAGGUUCCATT against Rap2a, the z-score is reported as 3.48 (active).
GGAAGAACAUUGUUACCUGTT against Svep1 showed a z-score of 1.1.
GCUCAGCUAGCAGAAAUUCTT against Nlrp2 showed a z-score of -1.76.
For GGCUUUACUACUCAACCAUTT against Gjb3, the z-score was -0.388.
For CCCAGUUGCUGUUCUUGACTT against Defb40, the z-score was 0.553.
For “GGGAGAUCUUGACAAAUUCTT against Aplp1”, the z-score was 2.32 (active).
Sequence UGUUGUUUUACCUGUGCCUTT against Gm10283 has a z-score of -1.14.
CGCCUUCCUUCAACACGCATT against 1700049L16Rik gave a z-score of -1.12.
In the case of GGAAGACGUAUUUGUACACTT against Ybx1, the z-score is reported as -0.523.
In the case of GGGCAGCAGCAAUUUCUGUTT against Ahcyl1, the z-score is reported as 1.39.
In the case of GGUGCCUUCUGUAAACGAGTT against Foxc2, the z-score is reported as 2.81 (active).
GCUGAGGAAAUGCGAAGUCTT against Tmem98 gave a z-score of 0.0406.
In the case of GGGACAUUUCUAUUAGAAUTT against Snx24, the z-score is reported as -0.95.
GGAAAUGUACAUCAUCAAGTT against Cnga2 showed a z-score of -1.24.
Sequence CCGUGAUAAUGUAACACCUTT against Prtg has a z-score of 0.0383.
For GGUAUUUAAGUGAUACAUCTT against Ddost, the z-score was -0.321.
In the case of GGGAGCUAAGAAGAUUCAUTT against Mul1, the z-score is reported as 0.89.
For GCACUCUCUACUCUAUUAATT against Ackr2, the z-score was 2.68 (active).
For CCCAUGUUUAUGUUGCUGATT against Olfr467, the z-score was 0.251.
For GGAAUUUAAGGUGUUCACATT against Lcn3, the z-score was -0.197.
GGCAGUUUUUGGACUGUCCTT against Olfr556 showed a z-score of -0.21.
Work on GGUUUCCUUUUUGUUCAUUTT against Dlg3 yielded a z-score of 0.566.
GGUAGUGAAUGAACUCUUUTT against Bcl2l1 gave a z-score of -1.41.
For GGGAGAUGAGUUUUCUGAUTT against Cyp2c70, the z-score was 1.15.
Sequence GGAGUCCUAAAGAGUUCUATT against Slc11a1 has a z-score of 0.723.
In the case of GGAUCAGGAUUUAAUGAAUTT against Zc2hc1a, the z-score is reported as -1.13.
With GGAGGACCCUAUGUCUAAUTT against Adora1 the z-score was 4.6 (active).
For GGAUUUUUCCAUAAAAACCTT against B3galnt1, the z-score was 1.04.
CCAAGUGACUUUAAGGAUGTT against Pcolce gave a z-score of 0.759.
CCGUUGGAUACUGUAGUUCTT against Gpr152 gave a z-score of 0.023.
Work on GGUUGACUAUACUGAAAAGTT against Prrc2a yielded a z-score of -0.606.
For GGCCAUCUUUGACAGUGCUTT against Dnah1, the z-score was 1.11.
CUUGGUGGAUGAAAGAUUCTT against Tdpoz2 gave a z-score of -0.776.
In the case of GGUCGACAUUUUGAAGGAGTT against Fthl17e, the z-score is reported as -2.63 (active).
With GUGAGUAGGUAGGAAGCAUTT against Cd200r2 the z-score was -2.56 (active).
In the case of GCAGAUCAAAUUUAGCUGATT against Wwc2, the z-score is reported as 0.266.
Sequence GGCCUUCCUCUUCUGCUUATT against Csf3r has a z-score of 0.157.
Work on GCAUGAAUUUUGCACGGACTT against Rad18 yielded a z-score of 1.04.
In the case of CCUGGAAACUAUUUUGAUGTT against Katnal2, the z-score is reported as 0.0379.
Work on GGCCACAUUGUCCUAUCAGTT against Cdh16 yielded a z-score of 0.0595.
Work on GGCAAAAGCACUGAAGAGATT against Ar yielded a z-score of -0.63.
In the case of GCCAGCUUUUAGUAUCAACTT against Sun1, the z-score is reported as 2.4 (active).
For GGGAAAUUUCUCUACAUCUTT against Npas1, the z-score was 2.2 (active).
For GGAAGACAUACUGUUGAAATT against Mettl23, the z-score was -0.147.
Work on GGAGUGAAGAUCUGAUUGCTT against Aaas yielded a z-score of -1.63.
GGUUGACUGAAUGAUGGAATT against Tcl1b3 showed a z-score of -0.724.
GGGCAUCAAGUGUAAAAAATT against Med7 gave a z-score of -0.384.
GGCCAUCCAUUGAAGACAUTT against Stk-ps2 gave a z-score of 1.05.
GGACAAUGAAGGAAUUGAUTT against Mdm4 gave a z-score of -0.579.
In the case of GAAUAGAAGGGAAGAAAGUTT against Crb3, the z-score is reported as -2.08 (active).
With GGAUAAAGGCAAAGACAAATT against Rsrc1 the z-score was 0.891.
Work on GGAUCAAAUCAAGAAGAUGTT against Chmp5 yielded a z-score of 0.627.
With GCGGGUAUGAUGGUACCUUTT against Pomt2 the z-score was 1.39.
With CGCCAAUGUGAUUAAACUATT against Mak the z-score was 2.01 (active).
For GGCUCAGUGAGUUUCAGAATT against Snx25, the z-score was 3.66 (active).
Work on GGUUUCGUUGUUCUUGUUGTT against Ttc33 yielded a z-score of 0.55.
Sequence GGCAAGGAUGAUGUCUUCGTT against Upk1a has a z-score of -1.33.
Work on GCACUUAGACUAUUCCAGGTT against Tph2 yielded a z-score of -0.118.
For GGAGUAUGGCGAAUUCUAUTT against Hsp90ab1, the z-score was 1.34.
For GGGACCCUACAAAAUCAUUTT against Ganab, the z-score was 0.467.
In the case of GGAGCUAAAUGGCUCUGAUTT against Boc, the z-score is reported as 2.98 (active).
With GCACAAUUUUAUAACUCGGTT against Lrrc49 the z-score was 0.457.
GGCGAAGAUUGAAAAAUGCTT against Ube3c showed a z-score of -0.407.
In the case of CGAAUUGAAUUCUACGAACTT against Pmm2, the z-score is reported as 0.252.
In the case of GGAAAAAGCACCAUUGUGATT against Gnao1, the z-score is reported as -0.819.
For GGUUGUUUCACCAAUAGUUTT against Idi1, the z-score was -0.454.
With GGUUGUAACUUGUAAGGCATT against Rnf144b the z-score was 0.123.
With GGAGCAGGACGAGAAUCAATT against Cdkn1c the z-score was 3.62 (active).
In the case of GGCAGUACAACUGGUCUACTT against 0610040J01Rik, the z-score is reported as 2.21 (active).
Work on GGACAGCUCUCUUUAGUCUTT against Erf yielded a z-score of -1.78.
GCUAAACCCAAAAACACAATT against Sim2 gave a z-score of 1.04.
CCCUGUAGAAAUUCAAGCCTT against Lyrm4 gave a z-score of 0.38.
In the case of GCCUUUUGUACUAAGGUCCTT against Zfp715, the z-score is reported as 1.65.
CCUUCACAUAAGUUUCUGUTT against Nuak2 gave a z-score of 0.575.
With GGCUGUGGAUCUUCUCUGUTT against Cnksr3 the z-score was -1.05.
Sequence GGCUAUUUCUUUUUAUGCUTT against Ak4 has a z-score of 0.911.
In the case of GGGAUACAGAUUUUGUUUATT against Olfr1261, the z-score is reported as -0.116.
For GGCGGACGUGAAGAACUUGTT against Letmd1, the z-score was 1.28.
Sequence CGCAAUGUAUGAUUCAAUGTT against Mogat1 has a z-score of 1.76.
In the case of GCAUGUUGUCGACACAUGCTT against Bcl6, the z-score is reported as 2.39 (active).
Work on GCUCGAGAUCGAAACAUACTT against Tmed5 yielded a z-score of -1.13.
With GGCAACAGUGCAUUCAAGUTT against Nptx2 the z-score was 3.39 (active).
In the case of CGACCAUCUUUACUUUAUCTT against Cilk1, the z-score is reported as 1.61.
For GCCAAUGGUCACGAACCUATT against Senp5, the z-score was -0.217.
Sequence GCUGUGGACGGACUCUAUATT against Dhodh has a z-score of 0.00503.
In the case of GGCAUACCUGGAGAAGUGUTT against Prr5l, the z-score is reported as -2.31 (active).
Sequence GGAAGAAUUUAAGAAGUUCTT against Pdia3 has a z-score of 1.24.
Work on CGCAAUGCUGGAUUAUUUATT against Ceacam2 yielded a z-score of 0.628.
For CGAAUGCUUAUUUAGGUUGTT against Kpna4, the z-score was -0.387.
In the case of GGCAGUAAGAACUACUAAATT against Ric1, the z-score is reported as 2.65 (active).
Sequence GCCUUACAAUUUGUUCUACTT against Dsc1 has a z-score of 1.
GGGCAAUGAAUGACAUUGGTT against Gabrd showed a z-score of -0.368.
With GCAGUAGUCUUGGAAUUAATT against Bhlhe41 the z-score was 2.15 (active).
With GUUGACUGUACCCGAUACATT against Mxd3 the z-score was -0.0552.
With CGUAUGAGUGCAAUACUAATT against Pcmtd1 the z-score was 1.32.
In the case of UACCAGAAGUACCUGUCCCTT against Lbx1, the z-score is reported as 3.33 (active).
With GCACUAGCAGACUAGGUGATT against Zbtb26 the z-score was -2.07 (active).
